From PubChem BioAssay (Tox21) come the findings set out here.

Each structure is given as a SMILES string. Results filed as inconclusive are left out. Where a call stands in place of a potency, no number is given. Some structures have more than one record in an assay (separate samples or runs), and their calls can disagree. Activity calls are given as the source filed them. Calls come from the whole dose curve.
Potency is the fitted concentration of half-maximal effect.

The experiment can be described thus: qHTS assay to identify small molecule agonists of H2AX - cell viability counter screen (AID 1224847). Note: nearly all actives have a fitted effect of over 30% in size. The conditions noted are these: CHO-K1 viability, CellTiter-Glo luminescence, 3 h; series mostly up to 154 µM. From the text:
National Center for Advancing Translational Sciences [NCATS]
NIH Chemical Genomics Center [NCGC]
U.S. Environmental Protection Agency [EPA]
National Institutes of Environmental Health Sciences [NIEHS]
National Toxicology Program [NTP]
U.S. Food and Drug Administration [FDA]
HTRF phospho-H2AX (Ser139) assay (Cisbio Bioassays, US) enables the quantitative detection of the histone variant H2AX when phosphorylated on serine 139. When double-stranded DNA breaks, either by ionizing radiation or endogenous physiological processes, H2AX becomes phosphorylated at Ser139. This phospho-Ser139 serves as a sensitive biomarker for the detection of such breaks, localizing the site of DNA repair. So, HTRF phospho-H2AX Ser139 is a pertinent assay to study genome stability, the cell cycle, DNA repair, and it serves as a biomarker for cancer, and to understand aging. Wild type CHO-K1 cells were used to identify the inducers of Phospho-H2AX Ser 139 from the Tox21 compound collections. Also cytotoxicity of the Tox21 10K compound library against the CHO-K1 cell line was tested by measuring the cell viability using CellTiter-Glo assay (Promega, Madison, WI).
Tox21 Assay Protocol Summary:
The CHO-K1 cells suspended in culture medium containing 10% FBS were dispensed at 1000 cells/ 3 ul/well in 1536-well white wall/solid bottom plates (Greiner Bio-One North America, NC) using a Multidrop Combi (Thermo Fisher Scientific Inc., Waltham, MA). After the assay plates were incubated at 37C overnight, 23 nl of compounds at 15 concentrations (from 5-48 columns) or positive control (from 1 to 4 columns) were transferred to the assay plates using a Pintool station (Wako, San Diego, CA) into each well resulting in a final DMSO concentration of 0.76%. After 3hr incubation at 37C, 3 uL/well CellTiter-Glo luminescent cell viability reagent (Promega Corporation, Madison, WI) was added using a Flying Reagent Dispenser (FRD) (Aurora Discovery, CA). After incubation at room temperature for 30 min, the luminescence intensity was read using a ViewLux plate reader (PerkinElmer, Waltham, MA).
As to `CCNc1nc(Cl)nc(NC(C)C)n1`, the Potency result was “inactive”.

For `ClC(Cl)c1ccccc1`, the Potency entry was “inactive”.

As for `C[C@H]1C(=O)O[C@@H]2CCN3CC=C(COC(=O)[C@](C)(O)[C@]1(C)O)[C@H]23`, the Potency entry was “inactive”.

As to `Cc1cccc(C)c1N`, the Potency result was “inactive”.

Regarding `Cc1ccc(O)c(C)c1`, the Potency entry is “inactive”.

In the case of `CN(C)C(=O)C(c1ccccc1)c1ccccc1`, the Potency result is “inactive”.

`N#Cc1cccc(C#N)c1`: the Potency result is “inactive”.

Regarding `CCCOC(=O)c1ccccc1C(=O)OCCC`, the Potency entry was “inactive”.

Regarding `CN(C)C(=O)Cl`, the Potency result was “inactive”.

Turning to `Nc1nc(N)nc(NC2CC2)n1`, the Potency entry is “inactive”.

Consider `CC(=O)/C=C/c1ccccc1`, for which the Potency result was “inactive”.

With `CCOc1ccc(N)cc1`, the Potency result was “inactive”.

As for `O=[N+]([O-])c1ccc(Cl)cc1`, the Potency entry was “inactive”.

On to `Nc1ccc(N)cc1`, for which the Potency result is “inactive”.

Turning to `CN1C(=O)CCS(=O)(=O)C1c1ccc(Cl)cc1` (stereo not given), the Potency result was “inactive”.

For `C=CC#N`, the Potency entry was “inactive”.

On to `O=C/C=C/c1ccccc1`, for which the Potency result is “inactive”.

With `COc1cc(-c2ccc(N)c(OC)c2)ccc1N`, the Potency entry was “inactive”.

For the compound `O=P1(NCCCl)OCCCN1CCCl` (stereo not given), the Potency entry is “inactive”.

On to `CNC(=O)Oc1cccc2ccccc12`, for which the Potency result was “inactive”.

As for `CC(C)c1cccc(C(C)C)c1O`, the Potency is 50.5 µM (active) and inactive.

In the case of `CCCCCCCCCCCCCCCCCC(=O)O`, the Potency entry was “inactive”.

As for `CN(C)C(=O)Nc1cccc(C(F)(F)F)c1`, the Potency result is “inactive”.

Take `N#CN=C(N)N`: the Potency entry is “inactive”.

On to `Cc1ccc(N)cc1`, for which the Potency result is “inactive”.

`O=C(O)C(Br)Br`: the Potency result was “inactive”.

With `Nc1cc(Cl)cc(Cl)c1`, the Potency entry is “inactive”.

`NNc1ccccc1`: the Potency result was “inactive”.

Consider `CNC(=O)O/N=C/C(C)(C)SC`, for which the Potency result was “inactive”.

As to `O=S(=O)(O)OOS(=O)(=O)O`, the Potency entry is “inactive”.

`CCOC(=O)CC(SP(=O)(OC)OC)C(=O)OCC` (stereo not given): the Potency result was “inactive”.

Turning to `C=C(C)C(=O)OCC(CC)CCCC` (stereo not given), the Potency entry was “inactive”.

Regarding `Cc1cccc(N)c1`, the Potency result was “inactive”.

As for `N#Cc1ccccn1`, the Potency result was “inactive”.

`COc1nc(NC(C)C)nc(NC(C)C)n1`: the Potency entry was “inactive”.

`OC[C@@H](O)[C@H]1O[C@@H]2O[C@H](C(Cl)(Cl)Cl)O[C@@H]2[C@H]1O`: the Potency entry is “inactive”.

Regarding `COS(=O)(=O)OC`, the Potency result is “inactive”.

Take `CN(C)NC(=O)CCC(=O)O`: the Potency entry is “inactive”.

For `Cc1cc(O)ccc1Cl`, the Potency result is “inactive”.

For `C[C@]12CC[C@H](O)CC1=CC[C@@H]1[C@@H]2CC[C@]2(C)C(=O)CC[C@@H]12`, the Potency is 89.8 µM (active) and inactive.
